# Compound activity: PubChem, National Center for Advancing Translational Sciences (NCATS)
# WRN helicase inh = inhibitors of human WRN helicase; Q14191; WRN helicase unwinding, fluorescent forked duplex, kinetic; Potency, µM (doses to about 114 µM), for the others: at the highest dose activity change, negative = inhibition, hits mostly inhibitors; actives 0.46% (n = 360,000); note: potency is the fitted concentration of half-maximal effect; % is set by controls: 0 for no effect and ±100 for the full control effect; nearly all actives have a fitted effect of over 55% in size
#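 Kinetic red-fluorescence monitoring (525/598 nm) tracks WRN helicase activity after 100 nM fluorophore-quencher forked duplex and 2 mM ATP are added to 20 nM enzyme pretreated 15 min at room temperature with compound.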
# PI5P4K alpha inh = PI5P4K alpha (human) kinase inhibition | PI5P4Kalpha enzyme, ADP-Glo luminescence, 60 min; stronger effect = lower value | max response, % | P48426 | actives 1.2% (n = 330,000); active = max response of -50% or lower; inconclusive = between -30% and -50%; inactive = -30% or higher; note: value at the top dose of about 77 µM; % is set by controls: 0 for no effect and ±100 for the full control effect
#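 Enzyme plus substrate dispensed, test compounds pinned in, then ATP (5 microM final) added. After 60 min at RT, ADP-Glo reagent 1 for 45 min and reagent 2 for 30 min preceded luminescence imaging.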
# Pol iota inh = inhibitors of human DNA polymerase iota; Q9UNA4; Potency, µM (doses to about 115 µM), for the others: at the top dose activity, negative = inhibition, hits mostly inhibitors; actives 1% (n = 390,000); Pol iota fluorescent replication assay, 10 min; note: potency is the fitted concentration of half-maximal effect
# Target sequence (Q9UNA4 whole entry, looked up): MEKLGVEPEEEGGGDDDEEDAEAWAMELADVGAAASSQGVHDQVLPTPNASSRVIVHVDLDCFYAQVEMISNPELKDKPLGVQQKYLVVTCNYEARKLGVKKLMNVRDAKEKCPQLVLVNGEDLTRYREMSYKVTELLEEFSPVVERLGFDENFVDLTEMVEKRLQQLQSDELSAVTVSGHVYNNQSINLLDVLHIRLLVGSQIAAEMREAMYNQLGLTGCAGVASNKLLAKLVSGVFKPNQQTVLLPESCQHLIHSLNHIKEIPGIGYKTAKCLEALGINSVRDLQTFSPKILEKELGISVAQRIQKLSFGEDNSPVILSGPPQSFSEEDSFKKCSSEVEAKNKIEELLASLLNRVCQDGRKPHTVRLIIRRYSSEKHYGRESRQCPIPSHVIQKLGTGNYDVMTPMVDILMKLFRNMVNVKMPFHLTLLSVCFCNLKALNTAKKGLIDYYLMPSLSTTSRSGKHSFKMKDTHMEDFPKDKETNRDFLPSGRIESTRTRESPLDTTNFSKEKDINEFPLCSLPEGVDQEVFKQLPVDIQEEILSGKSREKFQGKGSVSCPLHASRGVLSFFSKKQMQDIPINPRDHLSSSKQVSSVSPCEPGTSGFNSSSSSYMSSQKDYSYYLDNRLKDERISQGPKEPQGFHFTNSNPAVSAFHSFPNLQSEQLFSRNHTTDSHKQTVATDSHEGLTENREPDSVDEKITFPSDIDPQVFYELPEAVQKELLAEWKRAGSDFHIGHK
#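 Pol iota at 10 nM preincubated 15 min with compounds at room temperature; reaction started with fluorescent substrate, 50 nM final. Fluorescence read kinetically at 0 and 10 min; buffer-only wells as negative control.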
# Pol kappa inh-1 = blocks human DNA polymerase kappa activity | actives 0.53% (n = 400,000) | Potency, µM (doses to about 107 µM), inactives show at the top dose activity, negative = inhibition, most hits filed as inhibitors | purified Pol kappa, fluorescent DNA synthesis assay, 10 min | Q9UBT6; note: potency is the fitted concentration of half-maximal effect; % is set by controls: 0 for no effect and ±100 for the full control effect
#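 Here, compound and 10 nM enzyme are combined for 15 min at room temperature; adding 50 nM substrate (final) starts DNA synthesis, tracked by fluorescence at 0 and 10 min against buffer-only wells.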
# Pol eta inh-1 = inhibitors of human DNA polymerase eta. actives 1.2% (n = 390,000). AID 588591. recombinant Pol eta, fluorescent DNA replication assay. Q9Y253. Potency, µM (titrated, usually from 114 µM), for the others: at the top dose activity change, negative = inhibition, most hits filed as inhibitors; note: potency is the fitted concentration of half-maximal effect; % is set by controls: 0 for no effect and ±100 for the full control effect
#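 Pol eta at 10 nM preincubated with compounds 15 min at room temperature; reaction started with fluorescent substrate (50 nM final) and read kinetically at 0 and 10 min.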
# Pol beta inh = DNA polymerase beta (human) inhibition; P06746; Pol beta primer extension/strand displacement, fluorescence kinetic; AID 485314; Potency, µM (top dose mostly 114 µM), for inactives: at the highest dose activity change, negative = inhibition, actives largely listed as inhibitors; actives 1.3% (n = 340,000); note: potency is the fitted concentration of half-maximal effect; % is set by controls: 0 for no effect and ±100 for the full control effect
#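 Preincubation: enzyme (10 nM) with compound, 15 min, RT. Reaction: substrate added to 50 nM final. Reads: 0 and 10 min. Analysis: normalized, Hill fit.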
# PGK validate = TbPGK inhibition, hit validation | shares compounds with Pol kappa inh-1 | TbPGK coupled GAPDH assay, Kinase-Glo luminescence | Potency, µM (top dose mostly 57.5 µM), for inactives: at the highest dose activity change, negative = inhibition, most hits filed as inhibitors | actives 79% (n = 500) | AID 686980; note: potency is the fitted concentration of half-maximal effect; % is set by controls: 0 for no effect and ±100 for the full control effect; nearly all actives have a fitted effect of over 65% in size
# Pol iota confirm = Human Pol iota inhibitor confirmatory assay | shares compounds with Pol kappa inh-1 | Pol iota primer extension, TAMRA/BHQ fluorescence | Potency, µM, usual class: inhibitors | actives 77% (n = 1,500) | AID 720496; note: potency is the fitted concentration of half-maximal effect
# Pol kappa inh-2 = Pol kappa (human) inhibition, cherry-pick confirmation; shares compounds with Pol eta inh-1; purified Pol-kappa, fluorescent strand-displacement substrate; AID 720501; Potency, µM, hits mostly inhibitors; actives 76% (n = 920); note: potency is the fitted concentration of half-maximal effect
# Pol eta inh-2 = Pol eta (human) inhibition, cherry-pick confirmation. shares compounds with Pol eta inh-1. AID 720502. Pol eta primer extension, TAMRA/BHQ fluorescence, 10 min. actives 64% (n = 2,600). Potency, µM, actives largely listed as inhibitors; note: potency is the fitted concentration of half-maximal effect
# * = called active by the depositor; ? = inconclusive; . = no result given; [ ] = dose if it differs, or a comment. Most compounds without a hit are left out; they make up all but 2.8% or so of the library. Unless noted, calls come from the whole dose curve; as a rule, active = well fitted curve in the direction sought with a large enough effect; inconclusive = small, poorly fitted or top-dose-only effect, or another doubt; inactive = no such curve, though single readings can be large; an effect the other way counts as inactive or inconclusive.
SMILES,WRN helicase inh,PI5P4K alpha inh,Pol iota inh,Pol kappa inh-1,Pol eta inh-1,Pol beta inh,Pol iota confirm,Pol kappa inh-2,Pol eta inh-2,others
Cc1cc2c(C)nc(N/N=C/c3ccc(F)cc3)nc2o1,-6.6%,0.0,-18.3%,-7.3%,-19.0%,?,.,.,.,
CC(C)(Sc1ccc(CCN(CCCCC2CCCCC2)C(=O)NC2CCCCC2)cc1)C(=O)O,-5.0%,-21.1,35.9%,?,89.1µM*,?,42.3*,18.9*,19*,
COc1ccccc1CNS(=O)(=O)c1c(C)nc2sc(C)cn2c1=O,.,.,29.1%,-0.7%,-15.6%,-1.6%,.,.,.,
O=c1[nH]c(=S)[nH]c2c1C(c1ccc(Br)cc1)c1c([nH]c(=S)[nH]c1=O)O2,14.1µM*,-75.2*,1µM*,3.98µM*,2.24µM*,12.6µM*,2.67*,.,1.69*,
O=C1C=C(O)c2[nH]c(=O)ccc2C1=O,?,-57.4*,17.8µM*,?,17.8µM*,.,53.2*,23.8*,47.8*,
CC(=O)Nc1ccc(C(=O)Nc2cccc(S(=O)(=O)N(C)c3ccccc3)c2)cc1,-1.6%,-1.4,-13.7%,-6.3%,-17.9%,.,.,.,.,
S=c1[nH]nc(-c2ccncc2)n1/N=C/C=C/c1ccco1,?,?,?,-88.6%,28.2µM*,20µM*,42.3*,29.9*,26.9*,
CCOc1ccc(N2CC(c3nc4ccccc4n3CCCOc3ccccc3OC)CC2=O)cc1 (stereo not given),.,.,-13.5%,-28.1%,-7.4%,5.8%,.,.,.,
O=C(Nc1nnc(-c2ccncc2)s1)C1CCCO1 (stereo not given),-11.1%,-12.3,-1.9%,-2.3%,?,-10.5%,.,.,.,
CC(=O)N1CCc2c(sc3nc(SCC(C)C)n(-c4ccc(C)c(Cl)c4)c(=O)c23)C1,.,.,?,-8.6%,?,-13.1%,.,.,.,
CCCc1c(C)[nH]c2ccc(C(=O)O)cc2c1=S,25.1µM*,?,6.31µM*,31.6µM*,3.16µM*,?,16.8*,.,5.36*,
CC1Cc2ccccc2N1C(=O)CN1CCC(n2nnc3cc(C(F)(F)F)ccc32)CC1 (stereo not given),0.1%,1.9,2.2%,-17.3%,-18.9%,-1.0%,.,.,.,
COCCN1C(=O)C(=O)/C(=C(/O)c2cccc(OC)c2)C1c1ccco1 (stereo not given),-9.6%[11.6 µM],-11.1,?,?,10µM*,31.6µM*,?,.,60.1*,
Cc1ccccc1NC(=O)CN1C(=O)S/C(=C\c2ccc(-c3cc(C(=O)O)ccc3C)o2)C1=O,?,-79.1*,8.91µM*,?,?,31.6µM*,26.7*,8.44*,26.9*,
CCOC(=O)C1=C(C)N=c2s/c(=C/c3cccc([N+](=O)[O-])c3O)c(=O)n2C1c1ccc(OC)cc1OC (stereo not given),-32.2%[11.6 µM],-55.4*,?,-7.0%,50.1µM*,0.6%,75.2*,.,75.7*,
Fc1cccc(Cc2c(-c3ccccc3)nc3ccc(Br)cn23)c1,-12.4%,-7.1,.,.,.,.,.,.,.,
O=C1C=C(O)c2c(O)cc(O)c(O)c2C1=O,?,-68.2*,3.55µM*,2µM*,1.58µM*,.,3.77*,.,21.3*,PGK validate=8.19µM*
Oc1ccc(C=Nc2ccc(N3CCOCC3)cc2)c(O)c1,-23.5%[57.1 µM],-60.0*,?,-41.4%,14.1µM*,3.9%,?,.,?,
CCOC(=O)C1=C(C)N=c2s/c(=C/c3ccc(OCC(=O)O)cc3)c(=O)n2C1c1ccc(OC)cc1OC (stereo not given),-6.5%,-10.1,?,?,28.2µM*,-5.3%,33.6*,29.9*,67.5*,
CCOC(=O)c1c(C)c(C(=O)NCc2ccc(Cl)cc2)c(C)n1CC,.,.,14.7%,-7.6%,14.4%,11.3%,.,.,.,
O=C1NC(=O)/C(=C\c2ccc(O)cc2O)S1,35.5µM*,-91.9*,?,11.2µM*,2.82µM*,1.58µM*,29.9*,.,26.9*,
Cc1ccc(-c2nnc(Nc3ccc(O)cc3)c3ccccc23)cc1S(=O)(=O)NCC1CCCO1 (stereo not given),.,.,11.1%,-20.1%,-24.5%,?,.,.,.,
Cc1nc(S/C(=C/c2ccc(OCc3ccc(C(=O)O)cc3)cc2)C(=O)O)n[nH]1,?,?,3.98µM*,39.8µM*,20µM*,-26.1%,11.9*,.,26.9*,
O=C(Cc1ccccc1)c1ccc(O)cc1O,-1.6%,6.3,4.8%,-5.4%,-16.5%,.,.,.,.,
COc1ccc(O)c(/C=N/NC(=O)c2c(C)nnn2-c2nonc2N)c1,?,-10.6,?,?,?,4.47µM*,75.2*,?,.,
SMILES,WRN helicase inh,PI5P4K alpha inh,Pol iota inh,Pol kappa inh-1,Pol eta inh-1,Pol beta inh,Pol iota confirm,Pol kappa inh-2,Pol eta inh-2,others
O=C(COc1ccccc1C(=O)Nc1cccc(F)c1)Nc1ccc(Br)cc1,.,.,-9.6%,-0.3%,.,.,.,.,.,
COC1=C(N)C(=O)c2nc(C)ccc2C1=O,-32.6%,-4.3,17.8µM*,?,8.91µM*,.,23.8*,18.9*,30.1*,
COc1ccccc1-n1ncc2c(=O)[nH]c(SCC(=O)Nc3cccc(F)c3)nc21,.,.,5.4%,-4.7%[60.1 µM],-14.7%,-12.8%,.,.,.,
Cc1cccc(NC(=O)N2CCN3CCCCC3C2)c1C (stereo not given),.,.,31.5%,10.2%,-4.8%,3.0%,.,.,.,
CCc1nnc(NS(=O)(=O)c2ccc(N/C=C\C(=O)c3ccc4ccccc4c3)cc2)s1,50.1µM*,?,?,-27.3%,50.1µM*,?,?,.,75.7*,
Cc1csc2nc3cc(C(N)=O)ccc3c(=O)n12,1.2%,-7.7,17.6%,11.8%,-12.8%,1.2%,.,.,.,
